# Assay results reported in PMC7862700, “An all-to-all approach to the identification of sequence-specific readers for epigenetic DNA modifications on cytosine”.
# Columns and labels:
# Test in all cases: DAPPL (digital affinity profiling via proximity ligation, sequencing); 10 mM Tris-HCl pH 7.5, 50 mM NaCl, 1 mM DTT, 4% glycerol, room temperature, 30 min; GST-TFs on glutathione beads, 16-mer random dsDNA library, 0.1% formaldehyde crosslink after washing; high values mean tight binding
# Conditions in all cases: protein: recombinant; tags: N-terminal GST; dsDNA, one strand shown
# FLI1 = target: T1, FLI1 (Homo sapiens, UniProt Q01543 1-452)
# T1 sequence: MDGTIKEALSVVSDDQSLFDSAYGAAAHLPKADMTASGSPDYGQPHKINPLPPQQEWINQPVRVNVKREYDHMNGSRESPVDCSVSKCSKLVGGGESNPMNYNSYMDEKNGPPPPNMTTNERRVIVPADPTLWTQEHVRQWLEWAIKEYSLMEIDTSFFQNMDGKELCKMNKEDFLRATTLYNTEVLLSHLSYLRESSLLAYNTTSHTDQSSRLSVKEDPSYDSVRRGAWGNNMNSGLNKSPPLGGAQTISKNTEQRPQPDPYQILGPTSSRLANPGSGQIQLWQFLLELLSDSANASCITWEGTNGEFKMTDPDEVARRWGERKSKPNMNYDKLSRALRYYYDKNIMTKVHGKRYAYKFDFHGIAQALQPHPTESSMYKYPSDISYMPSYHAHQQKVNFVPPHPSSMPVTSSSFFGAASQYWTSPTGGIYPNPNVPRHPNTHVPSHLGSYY
# Method in brief: (§1)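 Binding signal is given per hexamer as its read frequency for a factor divided by its frequency in the tag-only sample. GST-fused human transcription factors were expressed in yeast, captured on glutathione beads, barcoded with DNA and pooled with that sample, then incubated with 200 nmole of a 16-mer random double-stranded DNA library in Tris/NaCl/DTT/glycerol buffer for 30 min at room temperature. The pools were then washed, crosslinked, proximity-ligated, amplified by PCR and sequenced on an Illumina NextSeq500.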
# ELK1 = target: T2, ELK1 (Homo sapiens, UniProt P19419 1-428)
# T2 sequence: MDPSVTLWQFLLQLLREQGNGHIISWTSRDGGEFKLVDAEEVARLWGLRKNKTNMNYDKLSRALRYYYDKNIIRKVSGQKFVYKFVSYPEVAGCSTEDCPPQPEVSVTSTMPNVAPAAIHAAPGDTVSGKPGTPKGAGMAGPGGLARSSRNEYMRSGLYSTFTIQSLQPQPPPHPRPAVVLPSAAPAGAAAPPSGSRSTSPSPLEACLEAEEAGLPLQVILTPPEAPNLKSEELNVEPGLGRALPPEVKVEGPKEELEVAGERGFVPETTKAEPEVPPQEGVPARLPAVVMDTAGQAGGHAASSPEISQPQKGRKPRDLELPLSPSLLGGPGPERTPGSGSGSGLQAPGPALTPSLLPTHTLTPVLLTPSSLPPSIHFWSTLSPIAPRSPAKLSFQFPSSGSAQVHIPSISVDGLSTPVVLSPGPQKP
# Method in brief: as §1
# GABPA = target: T3, GABPA (Homo sapiens, UniProt Q06546 1-454)
# T3 sequence: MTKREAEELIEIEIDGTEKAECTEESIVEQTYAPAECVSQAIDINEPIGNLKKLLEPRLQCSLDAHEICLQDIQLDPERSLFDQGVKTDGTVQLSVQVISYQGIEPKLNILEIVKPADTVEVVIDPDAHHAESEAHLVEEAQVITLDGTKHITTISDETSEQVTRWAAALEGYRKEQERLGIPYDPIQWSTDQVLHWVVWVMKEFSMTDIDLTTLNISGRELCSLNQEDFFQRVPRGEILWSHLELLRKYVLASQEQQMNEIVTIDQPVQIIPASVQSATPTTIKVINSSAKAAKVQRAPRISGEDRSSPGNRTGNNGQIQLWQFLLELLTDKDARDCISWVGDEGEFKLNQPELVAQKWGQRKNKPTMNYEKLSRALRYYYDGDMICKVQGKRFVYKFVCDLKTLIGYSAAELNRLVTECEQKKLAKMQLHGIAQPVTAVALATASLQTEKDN
# Method in brief: as §1
# ERG = target: T4, ERG (Homo sapiens, UniProt P11308 1-479)
# T4 sequence: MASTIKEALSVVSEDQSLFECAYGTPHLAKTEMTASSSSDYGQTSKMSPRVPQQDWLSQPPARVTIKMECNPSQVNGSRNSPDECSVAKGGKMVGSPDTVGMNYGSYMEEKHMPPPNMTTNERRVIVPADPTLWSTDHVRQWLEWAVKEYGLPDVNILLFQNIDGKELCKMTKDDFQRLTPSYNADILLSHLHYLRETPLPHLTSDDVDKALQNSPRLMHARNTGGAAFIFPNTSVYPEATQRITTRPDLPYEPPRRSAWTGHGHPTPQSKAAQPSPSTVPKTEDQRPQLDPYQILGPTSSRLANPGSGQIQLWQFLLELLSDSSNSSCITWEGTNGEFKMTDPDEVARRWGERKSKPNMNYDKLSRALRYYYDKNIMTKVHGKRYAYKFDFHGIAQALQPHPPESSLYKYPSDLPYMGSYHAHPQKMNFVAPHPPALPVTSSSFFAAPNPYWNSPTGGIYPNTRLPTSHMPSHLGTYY
# Method in brief: as §1
# ELF1 = ELF1 (Homo sapiens, UniProt P32519 1-619)
# Chain of ELF1 (P32519 whole entry): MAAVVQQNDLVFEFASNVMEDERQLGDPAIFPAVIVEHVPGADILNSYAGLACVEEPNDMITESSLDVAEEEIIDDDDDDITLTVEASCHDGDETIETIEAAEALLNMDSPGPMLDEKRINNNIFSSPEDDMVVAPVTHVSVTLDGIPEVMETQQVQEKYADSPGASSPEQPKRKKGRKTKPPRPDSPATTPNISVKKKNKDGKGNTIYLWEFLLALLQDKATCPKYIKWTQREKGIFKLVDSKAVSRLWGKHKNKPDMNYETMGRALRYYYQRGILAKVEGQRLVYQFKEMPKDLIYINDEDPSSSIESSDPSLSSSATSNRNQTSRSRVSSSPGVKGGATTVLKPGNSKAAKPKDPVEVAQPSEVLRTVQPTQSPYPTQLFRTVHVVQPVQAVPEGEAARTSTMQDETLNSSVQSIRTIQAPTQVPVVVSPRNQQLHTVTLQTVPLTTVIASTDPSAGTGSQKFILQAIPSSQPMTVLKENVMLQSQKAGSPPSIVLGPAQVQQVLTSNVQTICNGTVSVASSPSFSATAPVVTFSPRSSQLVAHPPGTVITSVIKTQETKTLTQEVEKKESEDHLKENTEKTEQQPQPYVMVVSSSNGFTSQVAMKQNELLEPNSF
# Method in brief: as §1
# EHF = target: T5, EHF (Homo sapiens, UniProt Q9NZC4 1-300)
# T5 sequence: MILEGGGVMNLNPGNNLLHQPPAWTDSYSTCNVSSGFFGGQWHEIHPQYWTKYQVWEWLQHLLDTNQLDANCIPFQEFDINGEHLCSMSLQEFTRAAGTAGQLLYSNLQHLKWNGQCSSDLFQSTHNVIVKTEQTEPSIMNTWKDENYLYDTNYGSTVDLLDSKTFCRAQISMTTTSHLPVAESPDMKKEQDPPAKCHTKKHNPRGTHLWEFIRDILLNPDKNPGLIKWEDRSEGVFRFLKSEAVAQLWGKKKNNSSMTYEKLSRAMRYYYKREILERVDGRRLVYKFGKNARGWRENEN
# Method in brief: as §1
# SPI1 = SPI1 (Homo sapiens, UniProt P17947 1-270)
# Method in brief: as §1
# SPIB = SPIB (Homo sapiens, UniProt Q01892 1-262)
# Chain of SPIB (Q01892 whole entry): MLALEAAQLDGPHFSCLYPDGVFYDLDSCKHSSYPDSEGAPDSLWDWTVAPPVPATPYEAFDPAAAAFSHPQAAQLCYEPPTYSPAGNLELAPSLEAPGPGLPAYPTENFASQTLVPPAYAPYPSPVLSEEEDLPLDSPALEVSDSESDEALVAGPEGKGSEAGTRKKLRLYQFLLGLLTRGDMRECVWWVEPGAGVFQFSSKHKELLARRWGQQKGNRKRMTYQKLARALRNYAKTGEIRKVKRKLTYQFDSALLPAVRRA
# Method in brief: as §1
# ELK3 = target: T6, ELK3 (Homo sapiens, UniProt P41970 1-407)
# T6 sequence: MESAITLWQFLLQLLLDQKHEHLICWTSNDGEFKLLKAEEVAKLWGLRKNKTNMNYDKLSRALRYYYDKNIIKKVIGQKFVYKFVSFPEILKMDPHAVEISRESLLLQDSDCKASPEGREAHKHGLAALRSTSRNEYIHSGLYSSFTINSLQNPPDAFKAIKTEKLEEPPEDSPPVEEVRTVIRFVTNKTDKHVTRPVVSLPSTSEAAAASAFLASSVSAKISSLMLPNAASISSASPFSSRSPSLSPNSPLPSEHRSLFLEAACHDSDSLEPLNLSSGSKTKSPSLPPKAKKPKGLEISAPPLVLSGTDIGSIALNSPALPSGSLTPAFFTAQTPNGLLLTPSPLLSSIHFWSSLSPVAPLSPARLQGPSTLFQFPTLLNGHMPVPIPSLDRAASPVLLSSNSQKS
# Method in brief: as §1
sequence,measurement,setting,value
AATCCC,binding signal,FLI1,"1.36 fold enrichment (6-mer frequency, TF over GST control)"
same,binding signal,ELK1,"1.36 fold enrichment (6-mer frequency, TF over GST control)"
same,binding signal,GABPA,"1.38 fold enrichment (6-mer frequency, TF over GST control)"
same,binding signal,ERG,"1.42 fold enrichment (6-mer frequency, TF over GST control)"
same,binding signal,ELF1,"1.35 fold enrichment (6-mer frequency, TF over GST control)"
same,binding signal,EHF,"1.39 fold enrichment (6-mer frequency, TF over GST control)"
same,binding signal,SPI1,"1.26 fold enrichment (6-mer frequency, TF over GST control)"
same,binding signal,SPIB,"1.32 fold enrichment (6-mer frequency, TF over GST control)"
same,binding signal,ELK3,"1.13 fold enrichment (6-mer frequency, TF over GST control)"
